Of roughly 8,800 targets only a part is listed; those with a hit were picked by preference. About 0.5% of all pairs of compound and target were hits. Unmarked numbers belong to inactive results.
What was measured:
Experiment in all cases: log2 fold change, soluble protein after heating vs DMSO (PISA); higher = thermal stabilisation; K562 lysate, 10 uM; active = over 0.2 and 3.5 SD of the protein, either way, in both replicates (recomputed)
vemurafenib = compound: CCCS(=O)(=O)Nc1ccc(F)c(C(=O)c2c[nH]c3ncc(-c4ccc(Cl)cc4)cc23)c1F [vemurafenib]
Procedure, shortened: (§1)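 Quantification was by TMTpro 16plex LC-MS/MS with equalised channel sums, applied to the supernatant after 21,000xg for 90 min. Samples were crude K562 extract at 1 mg/mL protein in PBS pH 7.4 with 1 mM MgCl2, treated with 10 μM compound for 30 min, heated for 3 min across 48°C-58°C, pooled and brought to 0.5% NP-40 at 4°C. Values are log-two fold changes in thermal stability relative to solvent controls, from duplicates.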

[1] = compound: CCCS(=O)(=O)Nc1ccc(F)c(C(=O)c2c[nH]c3ncc(Cl)cc23)c1F
Procedure, shortened: as §1

barasertib = compound: CCN(CCCOc1ccc2c(Nc3cc(CC(=O)Nc4cccc(F)c4)[nH]n3)ncnc2c1)CCOP(=O)(O)O [barasertib]
Procedure, shortened: as §1

[2] = compound: CC[C@@H]1C(=O)N(C)c2cnc(Nc3ccc(C(=O)NC4CCN(C)CC4)cc3OC)nc2N1C1CCCC1
Procedure, shortened: as §1

volasertib = compound: CC[C@@H]1C(=O)N(C)c2cnc(Nc3ccc(C(=O)N[C@H]4CC[C@H](N5CCN(CC6CC6)CC5)CC4)cc3OC)nc2N1C(C)C [volasertib]
Procedure, shortened: as §1

[3] = compound: CCn1c(C(=O)N(C2CC2)C2CC2)cc2c3c(ncn3C)c(Nc3cc(C)n(C)n3)nc21
Procedure, shortened: as §1

[4] = compound: CCn1cc(-c2ccnc3[nH]c(-c4cccc(CN(C)C)c4)cc23)c(-c2ccc(NC(=O)N(C)C)cc2)n1
Procedure, shortened: as §1

[5] = compound: CN1CCC(CNc2ccc3ncc(-c4cccc(OC(F)(F)F)c4)n3n2)CC1
Procedure, shortened: as §1

saracatinib = compound: CN1CCN(CCOc2cc(OC3CCOCC3)c3c(Nc4c(Cl)ccc5c4OCO5)ncnc3c2)CC1 [saracatinib]
Procedure, shortened: as §1

sotrastaurin = compound: CN1CCN(c2nc(C3=C(c4c[nH]c5ccccc45)C(=O)NC3=O)c3ccccc3n2)CC1 [sotrastaurin]
Procedure, shortened: as §1

Chain of UniProt P54886 (P54886 whole entry, looked up): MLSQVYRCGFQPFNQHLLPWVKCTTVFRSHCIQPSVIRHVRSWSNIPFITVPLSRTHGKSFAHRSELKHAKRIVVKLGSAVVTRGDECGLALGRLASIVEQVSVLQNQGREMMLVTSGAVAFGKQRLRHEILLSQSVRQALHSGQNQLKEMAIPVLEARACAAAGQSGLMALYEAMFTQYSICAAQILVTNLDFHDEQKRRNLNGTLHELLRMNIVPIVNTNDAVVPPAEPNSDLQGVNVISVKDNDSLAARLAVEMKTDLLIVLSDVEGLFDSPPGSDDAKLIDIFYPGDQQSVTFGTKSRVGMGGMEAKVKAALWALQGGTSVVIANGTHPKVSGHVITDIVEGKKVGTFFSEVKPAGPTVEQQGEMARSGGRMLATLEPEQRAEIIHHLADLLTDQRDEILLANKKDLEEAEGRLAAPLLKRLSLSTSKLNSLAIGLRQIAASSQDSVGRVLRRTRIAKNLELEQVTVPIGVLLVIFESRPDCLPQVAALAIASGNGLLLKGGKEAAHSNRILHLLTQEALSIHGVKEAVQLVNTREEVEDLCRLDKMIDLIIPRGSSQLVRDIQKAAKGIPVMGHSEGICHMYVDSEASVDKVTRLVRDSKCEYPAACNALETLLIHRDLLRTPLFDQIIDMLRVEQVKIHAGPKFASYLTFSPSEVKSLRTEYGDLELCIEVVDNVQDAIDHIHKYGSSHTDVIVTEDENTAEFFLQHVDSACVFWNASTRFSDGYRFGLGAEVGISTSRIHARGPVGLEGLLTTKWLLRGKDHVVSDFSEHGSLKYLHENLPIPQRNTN
Chain of UniProt P11310 (P11310 whole entry, looked up): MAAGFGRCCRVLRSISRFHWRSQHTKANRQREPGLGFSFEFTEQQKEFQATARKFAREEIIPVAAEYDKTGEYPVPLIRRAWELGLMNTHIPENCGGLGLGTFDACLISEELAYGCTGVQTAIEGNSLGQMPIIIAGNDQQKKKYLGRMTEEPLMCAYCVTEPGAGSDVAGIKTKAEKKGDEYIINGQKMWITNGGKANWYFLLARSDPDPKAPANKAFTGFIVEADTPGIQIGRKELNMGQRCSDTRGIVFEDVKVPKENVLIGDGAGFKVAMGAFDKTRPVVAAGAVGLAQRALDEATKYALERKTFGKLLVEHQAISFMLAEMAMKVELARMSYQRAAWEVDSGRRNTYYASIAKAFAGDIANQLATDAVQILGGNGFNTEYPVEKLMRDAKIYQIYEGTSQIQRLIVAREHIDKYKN
Chain of UniProt Q92685 (Q92685 whole entry, looked up): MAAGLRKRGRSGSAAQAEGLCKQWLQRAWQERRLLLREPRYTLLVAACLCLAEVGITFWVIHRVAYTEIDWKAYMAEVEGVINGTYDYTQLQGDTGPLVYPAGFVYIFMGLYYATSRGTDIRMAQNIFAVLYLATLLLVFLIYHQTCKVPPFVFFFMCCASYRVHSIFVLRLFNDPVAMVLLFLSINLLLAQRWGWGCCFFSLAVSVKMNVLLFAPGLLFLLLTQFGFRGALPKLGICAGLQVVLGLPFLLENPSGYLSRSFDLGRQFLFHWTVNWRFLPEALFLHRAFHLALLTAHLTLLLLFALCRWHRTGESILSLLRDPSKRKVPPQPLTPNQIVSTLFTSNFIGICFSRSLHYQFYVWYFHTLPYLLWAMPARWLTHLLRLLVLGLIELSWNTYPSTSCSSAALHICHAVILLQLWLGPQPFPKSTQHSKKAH
Chain of UniProt Q9Y4X0 (Q9Y4X0 whole entry, looked up): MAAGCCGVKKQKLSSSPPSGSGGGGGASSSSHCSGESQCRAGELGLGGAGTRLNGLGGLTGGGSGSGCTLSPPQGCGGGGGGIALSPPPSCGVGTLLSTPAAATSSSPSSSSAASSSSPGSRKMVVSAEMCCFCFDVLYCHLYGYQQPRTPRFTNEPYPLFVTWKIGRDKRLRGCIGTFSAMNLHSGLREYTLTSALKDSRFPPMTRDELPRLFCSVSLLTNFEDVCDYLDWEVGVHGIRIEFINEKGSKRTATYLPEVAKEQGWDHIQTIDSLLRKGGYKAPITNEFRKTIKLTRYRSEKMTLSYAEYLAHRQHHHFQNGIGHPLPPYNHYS
Chain of UniProt Q12797 (Q12797 whole entry, looked up): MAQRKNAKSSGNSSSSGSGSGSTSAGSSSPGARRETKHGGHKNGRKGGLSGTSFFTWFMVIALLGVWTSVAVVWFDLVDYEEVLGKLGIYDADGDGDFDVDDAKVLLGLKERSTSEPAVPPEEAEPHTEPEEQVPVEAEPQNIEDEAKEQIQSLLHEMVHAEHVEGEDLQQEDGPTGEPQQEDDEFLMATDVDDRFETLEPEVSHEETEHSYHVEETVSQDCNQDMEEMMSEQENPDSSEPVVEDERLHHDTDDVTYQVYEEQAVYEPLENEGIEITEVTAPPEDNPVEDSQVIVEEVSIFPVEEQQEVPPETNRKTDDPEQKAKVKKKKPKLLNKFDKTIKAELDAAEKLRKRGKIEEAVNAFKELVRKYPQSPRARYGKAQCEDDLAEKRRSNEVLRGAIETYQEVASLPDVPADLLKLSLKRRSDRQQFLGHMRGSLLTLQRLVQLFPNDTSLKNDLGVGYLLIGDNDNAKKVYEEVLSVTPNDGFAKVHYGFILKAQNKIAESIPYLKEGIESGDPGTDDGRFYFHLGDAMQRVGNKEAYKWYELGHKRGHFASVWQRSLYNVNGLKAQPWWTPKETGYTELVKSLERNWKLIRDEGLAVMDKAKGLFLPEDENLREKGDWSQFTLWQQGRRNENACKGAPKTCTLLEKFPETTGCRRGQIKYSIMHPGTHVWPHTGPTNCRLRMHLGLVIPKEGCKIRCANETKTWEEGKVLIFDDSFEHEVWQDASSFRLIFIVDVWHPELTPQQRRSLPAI
Chain of UniProt Q3SY69 (Q3SY69 whole entry, looked up): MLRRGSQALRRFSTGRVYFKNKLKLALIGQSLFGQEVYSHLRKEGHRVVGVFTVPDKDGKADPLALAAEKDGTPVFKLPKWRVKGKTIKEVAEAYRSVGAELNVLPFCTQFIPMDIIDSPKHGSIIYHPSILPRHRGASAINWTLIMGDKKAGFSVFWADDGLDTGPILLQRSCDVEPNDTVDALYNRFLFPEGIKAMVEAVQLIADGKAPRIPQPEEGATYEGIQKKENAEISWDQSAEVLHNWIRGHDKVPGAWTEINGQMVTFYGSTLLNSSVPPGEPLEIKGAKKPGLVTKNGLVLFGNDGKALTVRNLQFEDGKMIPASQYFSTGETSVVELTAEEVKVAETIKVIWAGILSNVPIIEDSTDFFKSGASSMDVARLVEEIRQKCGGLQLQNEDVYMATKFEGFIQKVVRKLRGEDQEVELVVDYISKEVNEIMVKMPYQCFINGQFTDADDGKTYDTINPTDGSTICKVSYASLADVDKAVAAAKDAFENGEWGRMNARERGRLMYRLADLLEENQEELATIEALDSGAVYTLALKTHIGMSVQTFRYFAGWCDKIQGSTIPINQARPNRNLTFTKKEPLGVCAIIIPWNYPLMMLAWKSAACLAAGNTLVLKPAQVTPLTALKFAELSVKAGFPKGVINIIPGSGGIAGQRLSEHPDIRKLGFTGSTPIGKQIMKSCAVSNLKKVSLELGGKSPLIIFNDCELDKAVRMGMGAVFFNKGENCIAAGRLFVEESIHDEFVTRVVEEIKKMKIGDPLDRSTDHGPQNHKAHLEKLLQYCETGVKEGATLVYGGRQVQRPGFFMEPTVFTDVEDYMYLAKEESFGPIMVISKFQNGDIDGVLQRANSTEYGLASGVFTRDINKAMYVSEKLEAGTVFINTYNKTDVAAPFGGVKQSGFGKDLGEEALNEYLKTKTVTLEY
Chain of UniProt P04083 (P04083 whole entry, looked up): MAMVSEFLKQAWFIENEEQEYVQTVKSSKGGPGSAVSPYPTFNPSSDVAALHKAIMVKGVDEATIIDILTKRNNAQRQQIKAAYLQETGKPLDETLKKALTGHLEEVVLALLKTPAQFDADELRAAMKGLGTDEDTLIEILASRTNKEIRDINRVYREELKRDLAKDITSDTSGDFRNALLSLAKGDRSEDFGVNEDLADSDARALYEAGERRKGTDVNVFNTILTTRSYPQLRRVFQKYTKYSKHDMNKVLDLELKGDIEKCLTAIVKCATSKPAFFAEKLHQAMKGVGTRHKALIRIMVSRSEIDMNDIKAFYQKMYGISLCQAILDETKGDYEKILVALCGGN
Chain of UniProt Q9H1I8 (Q9H1I8 whole entry, looked up): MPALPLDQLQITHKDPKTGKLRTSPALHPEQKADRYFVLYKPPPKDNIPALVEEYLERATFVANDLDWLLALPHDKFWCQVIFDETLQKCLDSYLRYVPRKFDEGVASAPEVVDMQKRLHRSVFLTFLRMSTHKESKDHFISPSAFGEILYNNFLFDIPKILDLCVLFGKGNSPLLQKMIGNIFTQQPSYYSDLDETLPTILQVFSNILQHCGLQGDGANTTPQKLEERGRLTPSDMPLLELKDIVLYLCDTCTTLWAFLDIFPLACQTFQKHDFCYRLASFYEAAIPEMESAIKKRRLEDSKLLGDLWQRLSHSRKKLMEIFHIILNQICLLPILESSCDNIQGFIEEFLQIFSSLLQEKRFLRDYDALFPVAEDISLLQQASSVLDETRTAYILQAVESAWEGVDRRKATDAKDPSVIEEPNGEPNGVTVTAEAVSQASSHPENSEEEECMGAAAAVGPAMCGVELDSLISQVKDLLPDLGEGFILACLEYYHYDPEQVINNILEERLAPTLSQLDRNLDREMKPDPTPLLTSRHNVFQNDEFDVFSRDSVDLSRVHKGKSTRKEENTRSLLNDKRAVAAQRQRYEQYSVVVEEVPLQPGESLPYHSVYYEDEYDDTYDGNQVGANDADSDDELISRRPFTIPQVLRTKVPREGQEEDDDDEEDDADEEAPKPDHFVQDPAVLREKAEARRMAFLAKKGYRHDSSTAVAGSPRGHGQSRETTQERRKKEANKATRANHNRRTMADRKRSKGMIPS
Chain of UniProt P40616 (P40616 whole entry, looked up): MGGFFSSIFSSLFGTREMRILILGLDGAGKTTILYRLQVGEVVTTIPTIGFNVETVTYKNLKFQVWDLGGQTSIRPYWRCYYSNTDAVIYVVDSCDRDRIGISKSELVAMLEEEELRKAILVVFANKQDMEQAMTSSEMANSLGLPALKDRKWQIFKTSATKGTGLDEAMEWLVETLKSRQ

Row | Target | log2 fold change (vemurafenib) | log2 fold change [1] | log2 fold change (barasertib) | log2 fold change [2] | log2 fold change (volasertib) | log2 fold change [3] | log2 fold change [4] | log2 fold change [5] | log2 fold change (saracatinib) | log2 fold change (sotrastaurin)
1 | AGL (UniProt P35573) | -0.014 | 0.002 | -0.015 | -0.063 | -0.058 | 0.013 | 0.131 | -0.083 | 0.013 | 0.049
2 | ACTG1 (UniProt I3L4N8) | 0.131 | -0.062 | 0.218 | -0.208 | -0.006 | -0.384 | 0.94 | -0.091 | -0.002 | 0.001
3 | ALKBH4 (UniProt Q9NXW9) | 0.061 | 0.018 | 0.086 | -0.133 | -0.068 | 0.074 | 0.025 | 0 | -0.019 | 0.036
4 | ABHD17A isoform 2 (UniProt Q96GS6) | -0.007 | -0.08 | 0.007 | 0.036 | 0.012 | 0.022 | 0.001 | 0.013 | -0.027 | -0.05
5 | ABCF3 (UniProt Q9NUQ8) | 0.013 | 0.037 | 0.03 | -0.079 | -0.099 | 0.044 | 0.015 | -0.059 | -0.006 | 0.033
6 | ARAP1 (UniProt Q96P48) | -0.014 | 0.006 | 0.013 | -0.034 | -0.085 | 0.029 | -0.076 | 0.015 | -0.001 | 0.006
7 | ALDH1L2 (UniProt Q3SY69) | -0.084 | -0.026 | 0.002 | -0.006 | -0.045 | 0.007 | -0.089 | -0.014 | -0.002 | 0.013
8 | AKR1B1 (UniProt P15121) | 0.006 | 0.024 | 0.02 | 0.072 | -0.015 | 0.008 | -0.054 | 0.116 | 0.065 | -0.012
9 | AGO4 (UniProt Q9HCK5) | 0.033 | 0.003 | 0.04 | -0.003 | 0.017 | -0.003 | 0.036 | 0.041 | -0.011 | -0.021
10 | AMMECR1 (UniProt Q9Y4X0) | 0.067 | 0 | 0.008 | -0.019 | -0.03 | -0.026 | -0.012 | 0.032 | 0 | 0.008
11 | ACTBL2 (UniProt Q562R1) | -0.097 | 0.089 | -0.117 | 0.098 | -0.166 | 0.105 | 0.417 | -0.023 | -0.108 | 0.049
12 | ACAT1 (UniProt P24752) | 0 | -0.016 | 0.006 | 0.033 | 0.019 | 0.003 | -0.038 | -0.006 | 0.011 | 0.007
13 | ARHGAP21 (UniProt Q5T5U3) | 0.107 | 0.073 | 0.061 | -0.01 | -0.027 | 0.037 | 0.043 | -0.202 | 0.034 | 0.023
14 | AMDHD2 isoform 3 (UniProt Q9Y303) | 0.009 | 0.019 | -0.021 | 0.003 | 0.015 | -0.024 | -0.031 | 0.005 | -0.007 | 0.019
15 | ABCA3 (UniProt Q99758) | 0.114 | -0.044 | 0.057 | -0.009 | 0.089 | -0.163 | -0.086 | 0.051 | -0.05 | 0.031
16 | ACADM isoform 2 (UniProt P11310) | 0.02 | -0.011 | 0.069 | 0.001 | -0.062 | -0.051 | -0.031 | -0.046 | -0.023 | 0.67 (active)
17 | ALDH18A1 (UniProt P54886) | 0.052 | -0.006 | 0.033 | -0.054 | -0.033 | 0.036 | 0.009 | -0.005 | 0.003 | 0.014
18 | ANKRD52 (UniProt Q8NB46) | -0.052 | 0.032 | 0.029 | -0.019 | 0.097 | 0.063 | 0.061 | -0.015 | -0.022 | -0.008
19 | ABCC5 (UniProt O15440) | -0.603 (active) | -0.001 | -0.034 | -0.067 | -0.136 | 0.145 | -0.137 | -0.022 | 0.013 | 0.018
20 | APEX1 (UniProt P27695) | 0.019 | 0.017 | -0.027 | -0.03 | -0.004 | 0.043 | 0.37 (active) | -0.07 | -0.001 | 0.009
21 | ASCC2 (UniProt Q9H1I8) | 0.037 | 0.069 | 0.025 | -0.054 | -0.024 | 0.007 | 0.051 | -0.103 | 0.04 | 0.027
22 | ASPH (UniProt Q12797) | 0.009 | 0.009 | -0.001 | 0.03 | 0.002 | -0.018 | 0.011 | -0.024 | 0.055 | 0.01
23 | ASB6 (UniProt Q9NWX5) | -0.249 | -0.039 | 0.109 | 0.651 (active) | -0.026 | -0.002 | 0.182 | 0.075 | -0.05 | -0.01
24 | ALG3 (UniProt Q92685) | 0.084 | -0.011 | 0.031 | 0.012 | 0.01 | 0.032 | -0.371 | 0.06 | 0.068 | 0.029
25 | AGPAT1 (UniProt Q99943) | 0.008 | 0.016 | 0.038 | -0.013 | 0.006 | -0.004 | 0.068 | -0.049 | 0.038 | -0.009
26 | ARMCX3 (UniProt Q9UH62) | -0.024 | 0.027 | 0.102 | -0.033 | -0.045 | 0.021 | -0.01 | -0.049 | 0.012 | 0.016
27 | ARL1 (UniProt P40616) | 0.046 | 0.007 | -0.031 | 0.03 | -0.066 | -0.04 | -0.101 | -0.005 | -0.005 | 0.042
28 | ABHD17B (UniProt Q5VST6) | 0.051 | -0.002 | -0.073 | 0.234 | 0.094 | -0.034 | 0.08 | 0.054 | 0.092 | -0.002
29 | ANXA1 (UniProt P04083) | -0.007 | -0.027 | -0.038 | -0.022 | -0.011 | 0.008 | 0.028 | 0.049 | -0.019 | 0.017
30 | ARMC6 (UniProt Q6NXE6) | -0.053 | 0.02 | 0.071 | -0.136 | -0.056 | 0.019 | 0.002 | -0.035 | 0.013 | 0.019
